In publication PMC5700166 one finds binding signal data, which are given here for 14 sequences.

The target in this assay is T1, GST-Nv-NF-kB (Ser allele) (Nematostella vectensis, UniProt A7UNT2 2-411).
T1 sequence: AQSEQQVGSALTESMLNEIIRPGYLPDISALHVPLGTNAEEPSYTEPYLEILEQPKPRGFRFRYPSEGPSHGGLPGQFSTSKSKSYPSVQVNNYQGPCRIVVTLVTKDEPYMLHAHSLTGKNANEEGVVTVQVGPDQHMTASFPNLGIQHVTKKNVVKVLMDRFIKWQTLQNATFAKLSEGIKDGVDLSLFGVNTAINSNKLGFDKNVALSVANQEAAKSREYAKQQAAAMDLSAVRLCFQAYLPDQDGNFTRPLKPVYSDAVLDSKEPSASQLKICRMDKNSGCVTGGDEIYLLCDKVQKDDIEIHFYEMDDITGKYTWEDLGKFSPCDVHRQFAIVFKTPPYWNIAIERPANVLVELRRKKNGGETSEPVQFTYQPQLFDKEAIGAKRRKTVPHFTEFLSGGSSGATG
The experiment in a line: protein-binding microarray (PBM); PBM: ~300 nM protein, 6 mM HEPES pH 7.8, 80 mM KCl, 0.5 mM EDTA, 0.5 mM EGTA, 6% glycerol, 35 ng/ul poly-dIdC, 1% milk, 1 h, room temperature; Ap Aiptasia and Nv Nematostella (sea anemones) / Co Capsaspora / Aq Amphimedon (sponge) / Dm Drosophila / Hu human; RHD is the Rel homology domain; high values mean tight binding. As to conditions: dsDNA, one strand shown.
“CCGATTAACATCAGGAGACCCCCTGATGTTAATCGGGTCTTGATTCGCTTGACGCTGCTG” displayed a binding signal of 2.64 z-score.
“CCGATTAACATCAAAAAATCACCTGATGTTAATCGGGTCTTGATTCGCTTGACGCTGCTG” gave a binding signal of 5.57 z-score.
For “CCGATTAACATCACGGAATTCCCTGATGTTAATCGGGTCTTGATTCGCTTGACGCTGCTG”, the binding signal came to 6.06 z-score.
As to “CCGATTAACATCATTTTACCTTGTGATGTTAATCGGGTCTTGATTCGCTTGACGCTGCTG”, the binding signal was determined as 3.39 z-score.
To “CCGATTAACATCAAAAAAACCCTTGATGTTAATCGGGTCTTGATTCGCTTGACGCTGCTG” belongs 5.27 z-score.
In turn, “CCGATTAACATCAATCCCCCCCGTGATGTTAATCGGGTCTTGATTCGCTTGACGCTGCTG” registered a binding signal of 4.97 z-score.
As to “CCGATTAACATCAGAAAGTTCCCTGATGTTAATCGGGTCTTGATTCGCTTGACGCTGCTG”, the binding signal came out at 3.65 z-score.
In turn, “CCGATTAACATCAGAAAAATCCCTGATGTTAATCGGGTCTTGATTCGCTTGACGCTGCTG” gave a binding signal of 5.14 z-score.
In turn, “CCGATTAACATCAAGGAACCCCCTGATGTTAATCGGGTCTTGATTCGCTTGACGCTGCTG” yielded a binding signal of 6.23 z-score.
“CCGATTAACATCAAAAAACCCCGTGATGTTAATCGGGTCTTGATTCGCTTGACGCTGCTG” showed a binding signal of 6.46 z-score.
To “CCGATTAACATCAGGGAAAGGGATGATGTTAATCGGGTCTTGATTCGCTTGACGCTGCTG” belongs 3.11 z-score.
Regarding “CCGATTAACATCAGGGGGAGGGATGATGTTAATCGGGTCTTGATTCGCTTGACGCTGCTG”, the binding signal turned out to be 4.98 z-score.
As for “CCGATTAACATCAGAGTATCCCCTGATGTTAATCGGGTCTTGATTCGCTTGACGCTGCTG”, the binding signal amounted to 5.44 z-score.
Take “CCGATTAACATCACCGCTTCCCTTGATGTTAATCGGGTCTTGATTCGCTTGACGCTGCTG”: the binding signal is 1.69 z-score.
